# Experimental data from the supplement of paper PMC3334620.
# In all, about 33,000 sequences were measured (“E-score (-0.5 to 0.5)”: median about -8e-05, highest 2% from about 0.23 on). The list comes from a sample in which the highest values are over-represented; it also holds similar and randomly drawn sequences.
# Target: T1, Nrg2 (UniProt P38082)
# T1 sequence: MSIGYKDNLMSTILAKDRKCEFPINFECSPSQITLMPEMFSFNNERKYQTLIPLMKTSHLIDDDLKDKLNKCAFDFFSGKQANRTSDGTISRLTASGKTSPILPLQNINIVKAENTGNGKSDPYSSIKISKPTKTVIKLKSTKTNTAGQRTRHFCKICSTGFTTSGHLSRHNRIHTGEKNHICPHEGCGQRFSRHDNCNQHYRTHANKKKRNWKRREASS
# Assay: PBM E-score (8-mer binding enrichment) (E-score (-0.5 to 0.5)); higher = stronger / more preferred TF binding
# Details: protein concentration: 100 nM; construct: GST-full length
# In short: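 Universal all-10-mer Agilent arrays, fresh or stripped once, were converted to double-stranded form by primer extension. GST-tagged yeast transcription factors from PURExpress in vitro transcription/translation, full-length or DNA-binding domain only, were applied at about 100-200 nM and detected with fluorescent anti-GST. After masliner normalisation, the Universal PBM Analysis Suite scored each ungapped eight-base word together with its reverse complement by E-score.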
row,Sequence,PBM E-score
1,ATTGTCGC,0.136
2,CACCTATA,-0.032
3,ATAATCGG,0.246
4,CAATTTAC,0.12
5,CTCTGACC,-0.127
6,CGAGCGAC,-0.0894
7,TTAAATAA,0.186
8,CTTGGAAA,0.0285
9,AGATACAG,0.136
10,AGTATATG,0.129
11,ATATAGTA,0.155
12,CTAAATCA,0.0351
13,CAAAAAAA,0.245
14,GTGTAGAA,-0.191
15,AGTCATAT,0.0126
16,CGCTTGAG,-0.0135
17,GAAACACC,0.0146
18,GGCATAGA,0.0809
19,GTGGCAGA,-0.276
20,GCAAGTGA,-0.0727
21,AGCGCGCC,0.0741
22,AGTATTAA,0.219
23,AATGTTGA,-0.019
24,CTCGATAA,0.041
25,CATGCTAG,-0.00401
26,AAGGGACC,0.424

row,Sequence,PBM E-score
1,ACGTGGTG,-0.139
2,GACAAGGA,0.0442
3,AGGGACCT,0.382
4,AGTTTGCA,-0.0668
5,AAACCGCG,0.266
6,ATCTTGCG,-0.0421
7,AAAAGCGG,-0.12
8,GTCGCGAC,0.37
9,ATAGTAAC,0.074
10,AAAGCAAA,0.102
11,CAAACAAC,0.14
12,ACGAGTAA,0.244
13,AGCGACCA,-0.0183
14,AAGAAGCC,0.162
15,GGACGCCA,-0.149
16,CTTGCAAA,0.232
17,CTTAACTA,0.0617
18,CGATATAC,0.113
19,ACTAGGAA,-0.094
20,GGCCAACC,0.0203
21,GGAGGCAA,-0.141
22,GTAGGCGA,0.0848
23,GAATCCTC,-0.1
24,TCAGACGA,0.119
25,CAAGGGAA,0.0785
26,TCCTAGGA,-0.0933

row,Sequence,PBM E-score
1,ATGTCCTC,0.0325
2,CTTACTAA,0.0213
3,GAGCGCGA,0.196
4,ACCCGCGA,0.174
5,CCAAGATA,0.00687
6,GGCGCGAC,0.149
7,TGCGGGAA,0.125
8,ACAAGGAT,-0.0601
9,AATTCAAG,0.0675
10,CGGTGATA,-0.0567
11,AGCTTGTA,-0.00311
12,CGCAATAA,0.211
13,AGGTACTA,0.0762
14,AACCCGAA,0.0237
15,TATATACA,0.207
16,CACGCGCA,-0.0169
17,ATAGCCGG,-0.145
18,CGGCCGAA,0.0577
19,CTGGACCA,-0.0552
20,CCATGCCC,-0.111
21,CGGGCCCA,-0.128
22,AATCAACA,0.239
23,AAATTGTA,0.0349
24,GCCTGACA,-0.173
25,AATCGCGA,0.185
26,CCGCGCGG,0.368

row,Sequence,PBM E-score
1,AAGACCCA,-0.181
2,ACGAACGC,0.267
3,AAATCACT,0.124
4,AATCGTGT,0.164
5,ATCATAAG,-0.085
6,CGCGGGGA,0.165
7,CATACATA,0.219
8,AATGCTGC,0.0363
9,ACGAGTAT,0.0482
10,CCTTAGAA,-0.0241
11,AATTTGAC,0.127
12,AGGGACAT,0.301
13,AGGAACGG,0.0417
14,GCGGACAA,0.15
15,GAGATACA,0.296
16,GATATATA,0.247
17,GGCAACTA,0.194
18,ACGGTCGC,-0.131
19,AACACTAT,0.252
20,CAATTTCC,0.108
21,ACCTTCTA,-0.0686
22,AGCGTCGC,-0.0577
23,TAATACAA,0.235
24,ACGTGAGA,-0.11
25,CAAGTGTA,-0.0141
26,ATACTGAC,0.146

row,Sequence,PBM E-score
1,CTCAGGGA,0.319
2,CGCGCGGA,0.227
3,CACCTGGG,-0.0933
4,AAAGAACG,0.0453
5,AGACCCTC,0.0175
6,AGAACCGC,0.0943
7,ATCAAAAA,0.237
8,AGAAAGTC,0.037
9,ACCCTAGA,0.284
10,GGGGTTCA,0.166
11,CGGGTCCA,0.0193
12,GTAGAGTA,-0.0442
13,CTCTATTA,-0.105
14,ATTATTCA,0.23
15,ATCCAGGG,0.349
16,ACGCTAGG,-0.266
17,ACAGAATA,0.148
18,GCCGCAAC,0.192
19,AAATCGCG,0.233
20,GCGCACGA,0.238
21,GAGTTTCA,0.00699
22,AGTCAAGG,-0.174
23,CGGTAGAC,0.0168
24,CGCAGCTA,-0.0329
25,CAGGCCAC,-0.141
26,ACCCTAGT,-0.0371

row,Sequence,PBM E-score
1,AATCGCCA,0.0545
2,AGCATAGA,-0.0952
3,CCCTGTGC,0.263
4,AAATAATC,0.0163
5,ATTAGTGA,0.114
6,CGCAACTC,0.147
7,GTCCCACA,0.0612
8,ACGGTCCA,-0.162
9,GACAAAAA,0.0692
10,TGTCCGAA,0.143
11,ATCATAGA,0.238
12,AGCAAGGC,-0.0107
13,TAACAATA,0.132
14,ATTGATAA,0.0942
15,GAAATGAA,0.29
16,ATAGTAGA,0.102
17,CCAACACG,0.0552
18,GCTCCCAA,-0.0754
19,CTACAAAG,0.116
20,CCCGCCAA,-0.175
21,ATTATTAA,0.238
22,ACAGGGAA,0.0579
23,ATTAGTAA,0.245
24,ACGAACCA,0.235
